Several values for one entry are separate records, joined by “and”; a condition that tells them apart may be missing. Equal values may be shown once. Records with an inconclusive call do not appear. Activity calls are given as the source filed them. Calls come from the whole dose curve.

A short description of assay [1]: qHTS drug screen for cell cycle checkpoint inhibitors in PARPi-resistant BRCA-mutant ovarian cancer cell lines. (AID 1963452). Note: potency is the fitted concentration of half-maximal effect. The note with it: PEO1/OlaR viability, CellTiter-Glo luminescence, 96 h; for Z-AUC: stronger effect = lower value. A digest of the protocol:
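PEO1, PEO4 and PEO1/OlaR ovarian cancer cells, 600 per well, exposed 96 h at 37C to a dilution series. Viability read by CellTiter-Glo luminescence, normalized to DMSO and empty wells; activity summarized as Z-AUC.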
(In qHTS, concentration-response curves come from the screen itself.)

Assay [2] is described as follows: qHTS for identification of novel therapeutic agents for treatment of microphthalmiaassociated transcription factor (MiT) renal cell carcinoma (RCC) (AID 1963991). The settings on record: CellTiter-Glo, 48 h, stronger effect = lower value. A digest of the protocol: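 Viability of three TFE3-fusion renal carcinoma lines measured by CellTiter-Glo after 48 h treatment with each of 1912 compounds at 11 concentrations. Responses scaled between DMSO (100%) and empty wells (0%) before curve fitting.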

The mark [3] stands for this setting: measured here: PEO1 parental Z-AUC.
Setting [4] is: TFE3-RCC UOK109 viability, measured here: UOK109 Z-AUC.
[5] abbreviates: TFE3-RCC viability, measured here: UOK124 Z-AUC.
Where [6] appears, read: TFE3-RCC viability, measured here: UOK145 Z-AUC.

Take `COc1cc(F)c(F)c(Nc2ccc(I)cc2F)c1NS(=O)(=O)C1(C[C@H](O)CO)CC1`: in assay [1], the Potency was 2.45 µM (active). For the same compound, the values for the Z-AUC in assay [1] (setting [3]) and in assay [1] (measured here: PEO4 Z-AUC) were -1.43 and -1.19, respectively.
Consider `NC(=O)c1ccc(-c2nc(-c3ccc4c(c3)OCCO4)c(-c3ccccn3)[nH]2)cc1`, for which the Z-AUC in assay [1] was 0.559 (inactive); in assay [1] (setting [3]), 0.194; in assay [1] (measured here: PEO4 Z-AUC), 0.167.
With `Cn1c(=O)c(F)c(Nc2ccc(I)cc2F)c2c(=O)n(C[C@@H](O)CO)cnc21`, in assay [1], the Potency was 0.123 µM (active). In addition, the Z-AUC was -1.86 in assay [1] (setting [3]) and -2.03 in assay [1] (measured here: PEO4 Z-AUC).
For the compound `CC(C)c1onc(-c2c(Cl)cccc2Cl)c1COc1ccc(/C=C/c2cccc(C(=O)O)c2)c(Cl)c1`, the Z-AUC in assay [1] was 0.394 (inactive); in assay [1] (setting [3]), -0.0133; in assay [1] (measured here: PEO4 Z-AUC) it was 0.0704.
Taken in the same sequence, the figures for `N#CC[C@H](C1CCCC1)n1cc(-c2ncnc3[nH]ccc23)cn1` were 0.476 (inactive), 0.0833 and 0.752.
Taken in the same sequence, the figures for `O=C1CCCC2=C1C(c1[nH]ncc1Cl)N=C(Nc1nc3ccccc3o1)N2` (stereo not drawn) were 0.0101 (inactive), 0.851 and 0.0586.
Regarding `CN(C(=O)c1ccc(F)cc1C(F)(F)F)C1CCN(c2nnc(-c3ccnn3C)c3ccccc23)CC1`, the results for the Z-AUC in assay [1], in assay [1] (setting [3]) and in assay [1] (measured here: PEO4 Z-AUC) were -0.541 (inactive), -0.599 and -0.538, respectively.
`CN[C@@H](C)C(=O)N[C@H]1CCCC[C@H]2CC[C@@H](C(=O)N[C@@H](c3ccccc3)c3cn(CCCCc4ccc(CCCCn5cc([C@@H](NC(=O)[C@@H]6CC[C@@H]7CCCC[C@H](NC(=O)[C@H](C)NC)C(=O)N76)c6ccccc6)nn5)cc4)nn3)N2C1=O`: the Z-AUC in assay [1] is 1.6 (inactive); in assay [1] (setting [3]), 0.404; in assay [1] (measured here: PEO4 Z-AUC) it was 0.201.
In the case of `CCOc1ccn(-c2ccc(F)cc2)c(=O)c1C(=O)Nc1ccc(Oc2ccnc(N)c2Cl)c(F)c1`, the Z-AUC in assay [1] was -0.773 (inactive); in assay [1] (setting [3]) it was -0.706; in assay [1] (measured here: PEO4 Z-AUC) it was -0.86.
For `CCn1c(-c2nonc2N)nc2cnc(Oc3cccc(NC(=O)c4ccc(OCCN5CCOCC5)cc4)c3)cc21` the same measures were 0.926 (inactive), 0.828 and 0.912.
In the case of `Cc1cnc(NC(=O)C2=C(O)c3ccccc3S(=O)(=O)N2C)s1`, the Z-AUC in assay [1] is 0.682 (inactive) and 1.14 (inactive) and 0.871 (inactive); in assay [1] (setting [3]) it was 0.615 and 0.579 and 0.604; in assay [1] (measured here: PEO4 Z-AUC), 0.593 and 0.643 and 0.888. In addition, the z-score in assay [2] (setting [4]) was 0.549; in assay [2] (setting [5]), 0.223; in assay [2] (setting [6]) it was 0.231.
On to `Cc1cc(-c2ccc(CC(=O)Nc3ccc(-c4cccnc4)cc3)cc2)ccn1`, for which the Z-AUC was 1.38 (inactive) in assay [1], 0.679 in assay [1] (setting [3]) and 0.307 in assay [1] (measured here: PEO4 Z-AUC).
For `Cc1cc2c(F)c(Oc3ncnn4cc(OC[C@@H](C)O)c(C)c34)ccc2[nH]1` the same measures were 0.786 (inactive), 0.535 and 0.987.
For the compound `c1ccc(-c2nn3c(c2-c2ccnc4cc(OCCN5CCOCC5)ccc24)CCC3)nc1`, the Z-AUC in assay [1] was 0.744 (inactive); in assay [1] (setting [3]) it was 0.379; in assay [1] (measured here: PEO4 Z-AUC) it was 0.692.
`COc1nc(-c2ccc3c(c2)OCO3)n(-c2ccc(NC(=O)CSc3ccccc3)cc2)n1`: the Z-AUC in assay [1] is 1.83 (inactive); in assay [1] (setting [3]) it was 1.23; in assay [1] (measured here: PEO4 Z-AUC), 1.19. In addition, the z-score in assay [2] (setting [4]) was determined as 0.687; in assay [2] (setting [5]) it was 0.0138; in assay [2] (setting [6]), 0.717.
In the case of `Cc1cc(SCc2sc(-c3ccc(C(F)(F)F)cc3)nc2C)ccc1OCC(=O)O`, the results for the Z-AUC in assay [1], in assay [1] (setting [3]) and in assay [1] (measured here: PEO4 Z-AUC) were 1.25 (inactive), 0.45 and 0.535, respectively. The z-score in assay [2] (setting [4]) is 0.936; in assay [2] (setting [5]) it was 0.482; in assay [2] (setting [6]), 0.629.
For the compound `Nc1ncnc2nc(-c3ccc(N4CCOCC4)nc3)cc(-c3cccc(Br)c3)c12`, the Z-AUC is 0.819 (inactive) in assay [1], 1.06 in assay [1] (setting [3]) and 0.514 in assay [1] (measured here: PEO4 Z-AUC).
For `Cc1cc([C@@H](C)Nc2ccccc2C(=O)O)c2nc(N3CCOCC3)cc(=O)n2c1` the same measures were 0.266 (inactive), 0.877 and 0.854.

(Values after PubChem BioAssay (NCATS).)
